Measured values as given in PubChem BioAssay (NCATS).
Inconclusive results are not listed. Activity calls are given as the source filed them. The call rests on the fitted dose curve. Numbered stars: 1 amine (or outer) side, 2 acyl side, 3 side chain; on linkers, the order of the positions; unused ones are H or OH. Square brackets hold non-standard residues; d marks the D form. Side chains are listed from the residue outwards. Peptide text beside a SMILES is read from it. * marks the point of attachment. Ethylenediamine = C(CN[*:2])N[*:1]; Hyp = O=C(O)[C@@H]1C[C@@H](O)CN1; Phg = N[C@H](C(=O)O)c1ccccc1; CO = O=C([*:1])[*:2]; Bn = c1ccc(C*)cc1

How the values were obtained:
Conditions in all cases: outcome: dose series up to 57.1 µM unless noted
[1] = Primary qHTS for inhibitors of SARS-S pseudo-typed particle cell entry (AID 1479145); further: nearly all actives have a fitted effect of over 45% in size; on activity change, negative = inhibition: series mostly up to about 57 µM
[2] = Primary qHTS for Huh7 cytotoxicity: counterscreen for inhibitors of MERS-S pseudotyped particle cell entry (AID 1479147)
[3] = Primary qHTS for inhibitors of MERS-S pseudo-typed particle cell entry (AID 1479149); further: nearly all actives have a fitted effect of over 60% in size; on activity change, negative = inhibition: series mostly up to about 57 µM
[4] = Primary qHTS for Vero E6 cytotoxicity: counterscreen for inhibitors of SARS-S pseudo-typed particle cell entry (AID 1479150)
[5] = Cytotoxicity counterscreen for inhibitors of SARS-CoV-2 cell entry (AID 1645845); further: nearly all actives have a fitted effect of over 50% in size; on activity change, negative = cytotoxicity: series mostly up to about 57 µM
Procedure, shortened: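 After a 15 min room-temperature ATPLite 1step step, luminescence reflected ATP remaining in HEK293-ACE2 cells exposed to compound for 1 h plus 48 h at 37 C, with percent activity set by cell and no-cell controls.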
On the % scale 0 is the no-effect control and ±100 the full control effect.

OC[C@H]1O[C@@H](OCCc2ccc(O)cc2)[C@H](O)[C@@H](O)[C@@H]1O
inactive: Potency [1] | Potency [2] | Potency [3] | Potency [4] | Potency [5]

NCCCC[C@@H]1NC(=O)[C@@H](Cc2c[nH]c3ccccc23)NC(=O)[C@H](c2ccccc2)NC(=O)[C@@H]2C[C@@H](OC(=O)NCCN)CN2C(=O)[C@H](Cc2ccccc2)NC(=O)[C@H](Cc2ccc(OCc3ccccc3)cc2)NC1=O (cyclo([Hyp]([CO-Ethylenediamine])[Phg][dW]KY(Bn)F))
inactive: Potency [1] | Potency [2] | Potency [3] | Potency [4] | Potency [5]

CC1(C)S[C@@H]2[C@H](NC(=O)[C@H](NC(=O)N3CCNC3=O)c3ccccc3)C(=O)N2C1C(=O)O (stereo not given in full)
inactive: Potency [1] | Potency [2] | Potency [3] | Potency [4] | Potency [5]

CC(C)(C)NC(=O)[C@H]1CC[C@H]2[C@@H]3CC=C4C=C(C(=O)O)CC[C@]4(C)[C@H]3CC[C@]12C
inactive: Potency [1] | Potency [2] | Potency [3] | Potency [4] | Potency [5]

CCC(C)C(NC(=O)C(Cc1ccc(O)cc1)NC(=O)C(NC(=O)C(CCCN=C(N)N)NC(=O)C(N)CC(=O)O)C(C)C)C(=O)NC(Cc1cnc[nH]1)C(=O)N1CCCC1C(=O)NC(Cc1ccccc1)C(=O)O (stereo not given)
inactive: Potency [1] | Potency [2] | Potency [3] | Potency [4] | Potency [5]

Cc1cc(-c2ccc(N=Nc3c(S(=O)(=O)O)cc4cc(S(=O)(=O)O)cc(N)c4c3O)c(C)c2)ccc1N=Nc1c(S(=O)(=O)O)cc2cc(S(=O)(=O)O)cc(N)c2c1O
inactive: Potency [1] | Potency [2] | Potency [3] | Potency [4] | Potency [5]

COC(F)(F)C(Cl)Cl
inactive: Potency [1] | Potency [2] | Potency [3] | Potency [4] | Potency [5]

O=C(O)CCSC[C@H]1O[C@@H]2O[C@H]3[C@H](O)[C@@H](O)[C@@H](O[C@H]4[C@H](O)[C@@H](O)[C@@H](O[C@H]5[C@H](O)[C@@H](O)[C@@H](O[C@H]6[C@H](O)[C@@H](O)[C@@H](O[C@H]7[C@H](O)[C@@H](O)[C@@H](O[C@H]8[C@H](O)[C@@H](O)[C@@H](O[C@H]9[C@H](O)[C@@H](O)[C@@H](O[C@H]1[C@H](O)[C@H]2O)O[C@@H]9CSCCC(=O)O)O[C@@H]8CSCCC(=O)O)O[C@@H]7CSCCC(=O)O)O[C@@H]6CSCCC(=O)O)O[C@@H]5CSCCC(=O)O)O[C@@H]4CSCCC(=O)O)O[C@@H]3CSCCC(=O)O
inactive: Potency [1] | Potency [2] | Potency [3] | Potency [4] | Potency [5]

Cn1nnnc1SCC1=C(C(=O)O)N2C(=O)[C@H](NC(=O)C(O)c3ccccc3)C2SC1 (stereo not given in full)
inactive: Potency [1] | Potency [2] | Potency [3] | Potency [4] | Potency [5]

COCC1=C(C(=O)OC(C)OC(=O)OC(C)C)N2C(=O)[C@@H](NC(=O)/C(=N/OC)c3csc(N)n3)[C@H]2SC1 (stereo not given in full)
inactive: Potency [1] | Potency [2] | Potency [3] | Potency [4] | Potency [5]

CC1=CC(O)CC(C)(C)C1/C=C/C(C)=C/C=C/C(C)=C/C=C/C=C(C)/C=C/C=C(C)/C=C/C1=C(C)CC(O)CC1(C)C (stereo not given)
inactive: Potency [1] | Potency [2] | Potency [3] | Potency [4] | Potency [5]

C=C[C@@H]1C[C@]1(NC(=O)[C@@H]1C[C@@H]2CN1C(=O)[C@H](C(C)(C)C)NC(=O)O[C@@H]1C[C@H]1CCCCCc1nc3ccc(OC)cc3nc1O2)C(=O)NS(=O)(=O)C1CC1
inactive: Potency [1] | Potency [2] | Potency [3] | Potency [4] | Potency [5]

CC(C)(CO)C(O)C(=O)NCCCC(=O)O (stereo not given)
inactive: Potency [1] | Potency [2] | Potency [3] | Potency [4] | Potency [5]

CC(C)OC(=O)CCC/C=C\C[C@@H]1[C@@H](CC[C@@H](O)CCc2ccccc2)[C@H](O)C[C@@H]1O
inactive: activity change, negative = inhibition [1] -26.3% [at 11.4 µM] | activity change, negative = cytotoxicity [2] -6.62% [at 11.4 µM] | outcome [3] inactive [at 11.4 µM] | activity change, negative = cytotoxicity [4] 3.55% [at 11.4 µM] | activity change, negative = cytotoxicity [5] -2.53% [at 11.3 µM]

CCOC(=O)COc1ccc2c(=O)cc(-c3ccccc3)oc2c1
inactive: Potency [1] | Potency [2] | Potency [3] | Potency [4] | Potency [5]

CCc1ccc(Nc2c(F)c(F)cc(F)c2F)c(CC(=O)O)c1
inactive: Potency [1] | Potency [2] | Potency [3] | Potency [4] | Potency [5]

O=S(=O)(O)CCCS(=O)(=O)O
inactive: Potency [1] | Potency [2] | Potency [3] | Potency [4] | Potency [5]

C=CC[N@@+]12CC[C@]34c5ccccc5N5/C=C6\C7N(/C=C(\C53)[C@@H](C[C@@H]41)/C(=C/CO)C2)c1ccccc1[C@@]71CC[N@@+]2(CC=C)C/C(=C\CO)[C@@H]6C[C@@H]12 (stereo not given in full)
inactive: Potency [1] | Potency [2] | Potency [3] | Potency [4] | Potency [5]

CCCCCc1ccc(C)cc1O
inactive: Potency [1] | Potency [2] | Potency [3] | Potency [4] | Potency [5]

CCCc1ccc(C(=O)O)cc1
inactive: Potency [1] | Potency [2] | Potency [3] | Potency [4] | Potency [5]

CC(C)CN(C[C@@H](O)[C@H](Cc1ccccc1)NC(=O)O[C@H]1CCOC1)S(=O)(=O)c1ccc(N)cc1
inactive: Potency [1] | Potency [2] | Potency [3] | Potency [4] | Potency [5]

O=[N+]([O-])c1ccc(/C=C/c2cccc(CO)n2)o1
inactive: Potency [1] | Potency [2] | Potency [3] | Potency [4] | Potency [5]

[2H]N[C@@H](Cc1ccccc1)C(=O)N1CCC[C@H]1C(=O)N[C@@H](CCCNC(=N)N)C(=O)N1CCC[C@H]1C(=O)NCC(=O)NCC(=O)NCC(=O)NCC(=O)N[C@@H](CC(N)=O)C(=O)NCC(=O)N[C@@H](CC(=O)O)C(=O)N[C@@H](Cc1ccccc1)C(=O)N[C@@H](CCC(=O)O)C(=O)N[C@@H](CCC(=O)O)C(=O)N[C@H](C(=O)N1CCC[C@H]1C(=O)N[C@@H](CCC(=O)O)C(=O)N[C@@H](CCC(=O)O)C(=O)N[C@@H](Cc1ccc(O)cc1)C(=O)N[C@@H](CC(C)C)C(=O)O)[C@@H](C)CC
inactive: activity change, negative = inhibition [1] -29.4% [at 11.4 µM] | outcome [2] inactive [at 11.4 µM] | activity change, negative = inhibition [3] -9.94% [at 11.4 µM] | activity change, negative = cytotoxicity [4] -0.847% [at 11.4 µM] | activity change, negative = cytotoxicity [5] 2.97% [at 11.3 µM]

CC(C)[C@H]1CC[C@H](C)C[C@H]1O
inactive: Potency [1] | Potency [2] | Potency [3] | Potency [4] | Potency [5]

O=c1[nH]cnc2c([C@@H]3N[C@H](CO)[C@@H](O)[C@H]3O)c[nH]c12
inactive: Potency [1] | Potency [2] | Potency [3] | Potency [4] | Potency [5]
